# Measurements published in PubChem BioAssay (NCI).
# This is part of a sample that, as a whole, favours compounds with a hit. Of some 83,000 tested, about 20% had one in any assay.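 In brief: 96-well plates, 48 h treatment, single concentration, percent growth endpoint.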 A number with no mark means an inactive call. The source made the active and inactive calls. How the source made its calls: active means growth percent below 10; inactive means the rest.
# System: M14 melanoma
# Test: NCI-60 one-dose screen, 48 h (100 = growth as untreated, 0 = no growth, -100 = all killed)
# Conditions: 10 µM unless noted
row,Structure (SMILES),growth
1,CC1=C(C)C(=O)C(Nc2ccc(C)cc2)=C(Br)C1=O,106%
2,Cc1ccc(N2CCN(C3=C(Cl)C(=O)c4ncccc4C3=O)CC2)cc1,70.3%
3,COc1ccc2[nH]cc(-c3nc(N)nnc3-c3cn(C)c4ccc(Br)cc34)c2c1,5.3% (active)
4,O=C(/C=C/c1ccccc1Cl)Nc1ncc(Cc2cc(Cl)ccc2Cl)s1,18.2%
5,CN(C)S(=O)(=O)c1ccc(-c2nc(C(Cl)Cl)nc3cc(-c4ccc(F)cc4)nn23)cc1,1.95% (active)
6,Fc1ccc(-c2cn3c(-c4c[nH]c5ccc(Br)cc45)csc3n2)cc1,67.4%
7,C#Cc1nc(/C=C/CCCCCCC(=O)NO)cs1,62.4%
8,C#C[C@]1(O)CC[C@H]2[C@@H]3CC=C4c5sc(Nc6ncccc6C)nc5CC[C@]4(C)[C@H]3CC[C@@]21C,-55.9% (active)
9,CC(C)=CCC[C@](C)(O)[C@H]1CC[C@]2(C)[C@@H]1CC[C@@H]1[C@@]3(C)CC[C@H](N)C(C)(C)[C@@H]3CC[C@]12C,92.9%
10,Cc1cc2nc3c4cc(C#N)ccc4n(CCN(C)C)c3nc2cc1C,-83.3% (active)
11,N#Cc1c(-c2cccs2)cc(-c2cnccn2)nc1SCC(=O)N/N=C/c1ccncc1,110%
12,CCOC(=O)c1cccc(NC2=C(Cl)C(=O)C(C)=C(C)C2=O)c1,100%
13,c1ccc(-c2cn3c(-c4c[nH]c5ccccc45)csc3n2)cc1,73%
14,Cc1cc(Br)ccc1-n1cc(C#N)c(N)c1C(=O)c1ccc(Br)cc1,89.4%
15,Cn1cc(-c2cc3ncnc(Nc4ccc(NC(=O)Nc5cc(C(C)(C)C)on5)cc4)c3s2)cn1,11.6%
16,Nc1cc(C(=O)N/N=C\c2ccc(OC(F)F)c(OC3CCCC3)c2)nn1CC(O)c1ccccc1 (stereo not given),110%
17,COc1ccc(C2CC(c3cccc(OCCCCOc4cccc(C5=NOC(c6ccc(OC)cc6)C5)c4)c3)=NO2)cc1 (stereo not given),90.5%
18,O=C(COc1ccc(/C=C2\C(=O)Nc3ccc(Cl)cc32)cc1)Nc1ccc(Cl)cc1,7.47% (active)
19,Cn1cc(-c2nnc(N)nc2-c2c[nH]c3ccc(F)cc23)c2cc(Br)ccc21,-6.09% (active)
20,C[C@H](Nc1ncnc2ccc(-c3cnc(Cl)c(NS(C)(=O)=O)c3)cc12)c1ccccc1,-13.5% (active)

row,Structure (SMILES),growth
1,O=C(CSc1nc2ccccc2c(=O)n1CCc1ccccc1)Nc1ccc(S(=O)(=O)Nc2ccc(Cl)nn2)cc1,96.2%
2,NS(=O)(=O)c1ccc(Nc2nc(N/N=C/C=C/c3ccccc3)nc(Nc3ccccc3)n2)cc1,40.3%
3,O=C1[C@H]2Cc3c([nH]c4ccccc34)[C@H](c3ccc(Br)cc3)N2C(=O)CN1C1CCN(CC2CCCCC2)CC1,-17.4% (active)
4,CCc1cc2c(cc1Cl)nc1c(=O)[nH]c(=O)nc-1n2CCOCC(C)(C)C,61.8%
5,COc1ccc(-c2nc(C#N)c(N3CCC(S(=O)(=O)N4CCOCC4)CC3)o2)cc1,109%
6,COC(=O)c1ccc(NC2=C(Cl)C(=O)c3nc(C)ccc3C2=O)cc1,59.9%
7,Cc1ccccc1N1CCN(C2=C(Cl)C(=O)c3ncccc3C2=O)CC1,36.2%
8,CC[C@]12C=CCN3CC[C@@]4(c5ccc(OC)cc5N(C)[C@H]4[C@@](O)(C(=O)OC)[C@@H]1OC(=O)CCN1CCc4ccccc4C1)[C@@H]32,98.2%
9,Cc1nc(N)sc1-c1csc(Nc2ccc(C(F)(F)F)cc2)n1,28.4%
10,Cn1cc(-c2nnc(N)nc2-c2c[nH]c3ccc(Br)cc23)c2cc(Br)ccc21,102%
11,C#C[C@]1(O)CC[C@H]2[C@@H]3CC=C4c5sc(N(C)c6ccccc6)nc5CC[C@]4(C)[C@H]3CC[C@@]21C,54.3%
12,NS(=O)(=O)c1ccc(Nc2nc(Nc3ccccc3)nc(N3N=C(c4ccc(Cl)cc4)CC3c3ccc(Cl)cc3)n2)cc1 (stereo not given),34.6%
13,O=C(CCCCCCN1CC(=O)N2[C@@H](c3ccc(Cl)s3)c3[nH]c4ccccc4c3C[C@H]2C1=O)NO,51.8%
14,CCCCc1nc2c(N)nc3ccccc3c2n1Cc1cccc(CN)c1,-89.2% (active)
15,N#C/C(=C\c1ccc(-c2ccc(Cl)c(Cl)c2)o1)C(=O)Nc1ncc(Cc2ccc(Cl)cc2)s1,21.6%
16,O=C(Nc1ccc(Cl)c(C(F)(F)F)c1)Nc1ccc2oc(=O)ccc2c1,49.6%
17,COc1ccc2[nH]cc(/C=N/Nc3ccnc4cc(Cl)ccc34)c2c1,-79.7% (active)
18,O=C1Nc2ccccc2/C1=C/c1ccc(OCC(=O)c2ccccc2)cc1,95.7%
19,NS(=O)(=O)c1nnc(/N=C/c2c(O)[nH]c3ccccc23)s1,94%
20,COc1cc(/C=C2/C(=O)Nc3ccc(Cl)cc32)ccc1OCc1ccc(Cl)cc1,96.4%
